A short description of test [1]: blockers of polyQ-driven CASP3 activation – cell-based (AID 1583). The note with it: polyglutamine-induced caspase-3 activation, cell assay; stronger effect = higher value;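 tested at 10 µM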.
Test [2] can be described thus: yeast 75Q aggregation reduction – 75Q-TubU reporter (AID 1593). The following applies: Yeast 75Q polyglutamine aggregation reporter.
Test [3] in a line: restoration of touch response, mutant HTT neurons – whole organism, C. elegans mechanosensory neurons, N-terminal huntingtin (AID 1599). The following applies: C. elegans polyQ-huntingtin mechanosensory neurons, stronger effect = higher value.
Test [4] can be described thus: blockers of cytochrome c efflux from mitochondria – biochemical, purified mitochondria (AID 1603).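 Further: mouse liver mitochondria challenged with calcium chloride; signal normalized to the plate average as 100%.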 The note with it: stronger effect = lower value.
Test [5] is described as follows: polyglutamine aggregate formation blockers (AID 1604). The note with it: polyglutamine-induced protein aggregation inhibition assay; stronger effect = higher value; tested at 2.5 µM.
Test [6] is described as follows: glutamate transport activators, MN-1 cells, MN-1 cell line (AID 1612).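 Further: tested at 1 µM final; 0% = mean of DMSO vehicle wells on each plate; positive means more glutamate uptake than control and negative means less.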 The note with it: MN-1 motor neuron cells, stronger effect = higher value.
The nature of test [7]: 75Q-TubH aggregate inhibition, S. cerevisiae, yeast (AID 1616). The following applies: S. cerevisiae 75Q-TubH polyglutamine aggregation suppression; stronger effect = higher value.
Test [8] is described as follows: P. berghei load reduction in hepatocytes – cell-based, HepG2, luciferase luminescence, HepG2 viability, primary screen (AID 624349; in the data active means parasite load remaining mostly below about 12%, no sharp cut-off; inactive means mostly above about 10%;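 further: 100% = mean of DMSO negative control wells on the same plate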). The note with it: P. berghei liver stage in HepG2, luciferase luminescence, concentration not given here; parasite load remaining: stronger effect = lower value; viability: measured here: HepG2 viability without parasites.
Test [9] has as its target 6-phosphogluconate dehydrogenase, decarboxylating (Homo sapiens) (UniProt P52209). Description: inhibition of human phosphogluconate dehydrogenase – biochemical, recombinant enzyme, NADPH absorbance, primary screen (AID 1159550;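 active means at least 20% inhibition of 6-phosphogluconate dehydrogenase activity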). The note with it: recombinant 6PGD, NADPH absorbance 341 nm; at 10 µM; stronger effect = higher value.
The nature of test [10]: EMT-state selective cytotoxicity in co-culture – imaging, PC-3E GFP, TEM4-18 mCherry, primary screen (AID 1345086;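 active means compounds killing one labelled cell type while sparing the other, by normalised counts and ratio limits, not self-fluorescent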;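 on all read-outs here: cells exposed to compound for 72 h before imaging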;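 on red/green cell ratio (normalised): normalised mesenchymal count divided by normalised epithelial count so high means epithelial killing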). The following applies: PC-3E GFP / TEM4-18 mCherry co-culture, imaging cell counts, at 1 µM; for red/green cell ratio (normalised): actives lie on both sides.
Test [11] deals with Aerobactin synthetase IucA (Klebsiella pneumoniae hvKP1). The test can be described thus: IucA enzyme inhibition, primary screen, biochemical, Spectrum library (AID 1346200).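 Further: 100% = wells without compound and 0% = wells lacking enzyme.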 The note with it: malachite green pyrophosphate, A620, at 8 µM, stronger effect = lower value.
Test [12] in a line: viability loss with induced miR-34 in A549 – imaging, A549 dox-inducible miR-34, nuclei and caspase counts, primary screen (AID 1347080;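 active means compounds whose cell count with miR-34 switched on is under 0.7 times the count with it off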). The note with it: A549 miR-34 inducible, Hoechst nuclei count, 48 h.
For test [13], the target named is NAD(+) hydrolase SARM1 (Homo sapiens) (UniProt Q6SZW1). The test can be described thus: blocking NAD cleavage by SARM1 SAM-TIR – cell lysate, NAD-Glo luminescence (AID 1508614;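 active means compound whose remaining NAD level is above about 45 nM, limit read from the data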). The following applies: SAM-TIR HEK293T lysate NADase, at 1 µM, stronger effect = higher value.
In test [14] the target is Mitogen-activated protein kinase 7 (Homo sapiens) (UniProt Q13164). Description: Gal4-ERK5 driven luciferase induction – cell-based, HTS, primary screen (AID 1508626;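 active means luciferase signal above three times the same-plate solvent-only control wells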;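 further: luciferase driven by Gal4-ERK5 fusion binding five Gal4 sites before minimal TATA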). The following applies: HeLa Gal4-ERK5 transactivation, 18 h, at 5 µM, stronger effect = higher value.
In test [15] the test system is Aerobactin synthetase IucA (Klebsiella pneumoniae, hypervirulent). Description: biochemical IucA inhibition screen of LOPAC library by absorbance (AID 1346212).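 Further: 100% = no compound wells and 0% = no enzyme wells.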 The following applies: IucA enzyme assay, absorbance (OD) readout; stronger effect = lower value;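 tested at 8 µM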.
The nature of test [16]: galactose survival enhancers in mitochondrial complex I cybrids – cell-based, galactose medium, ATP luminescence, primary screen (AID 1645843;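 active means z-score of at least 1.8 in each of two replicates, scored against plate mean and spread of sample wells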;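 further: positive z means more ATP and so rescue of galactose-driven cybrid death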). The following applies: complex I mutant cybrid cells, 72 h, stronger effect = higher value.
Test [17] has as its target ATP-dependent translocase ABCB1 (Homo sapiens) (UniProt P08183). Description: P-glycoprotein substrate transport blockade – cell-based (AID 377; in the data active means fluorescence slope change above about 50%). The note with it: MDR1-expressing cells, fluorescent substrate accumulation slope; stronger effect = higher value; concentration not given here.
The nature of test [18]: compounds altering viability of human ES cells (AID 493140).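 Further: cells exposed to compounds for four days before counting.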 The following applies: human embryonic stem cell survival screen; stronger effect = higher value.
Test [19] is described as follows: GFP-Q80 aggregate reduction, neuronal-like cells, cell-based, NGF-treated PC12, GFPQ80 (AID 1614).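 Further: lower means fewer inclusions and 0 means no inclusions at all.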 The note with it: PC12 NGF-treated GFP-polyQ80 inclusion reduction.
[20] abbreviates: measured here: epithelial PC-3E GFP cell survival.
Where [21] appears, read: measured here: mesenchymal TEM4-18 mCherry cell survival.
Where [22] appears, read: measured here: relative caspase fold change +Dox/-Dox.
[23] abbreviates: measured here: total cells with miR-34 induction, stronger effect = lower value.
Where [24] appears, read: measured here: total cells without miR-34 induction.

This is an account of results in PubChem BioAssay.

Several values for one entry are separate records, joined by “and”; a condition that tells them apart may be missing. Equal values may be shown once. Inconclusive results are not listed. For part of these data: Entries with a potency or affinity are not part of this list. Activity calls are given as the source filed them. Unless noted, how the calls were made is not given here.

A word on the inhibition: it is the drop in the measured response relative to a control, in per cent. The term viability denotes a read-out of living cells in per cent, often relative to untreated cells. The term remaining activity denotes the signal under treatment as a percentage of the control signal.

Chain of 6-phosphogluconate dehydrogenase, decarboxylating (Homo sapiens) (P52209 whole entry, looked up): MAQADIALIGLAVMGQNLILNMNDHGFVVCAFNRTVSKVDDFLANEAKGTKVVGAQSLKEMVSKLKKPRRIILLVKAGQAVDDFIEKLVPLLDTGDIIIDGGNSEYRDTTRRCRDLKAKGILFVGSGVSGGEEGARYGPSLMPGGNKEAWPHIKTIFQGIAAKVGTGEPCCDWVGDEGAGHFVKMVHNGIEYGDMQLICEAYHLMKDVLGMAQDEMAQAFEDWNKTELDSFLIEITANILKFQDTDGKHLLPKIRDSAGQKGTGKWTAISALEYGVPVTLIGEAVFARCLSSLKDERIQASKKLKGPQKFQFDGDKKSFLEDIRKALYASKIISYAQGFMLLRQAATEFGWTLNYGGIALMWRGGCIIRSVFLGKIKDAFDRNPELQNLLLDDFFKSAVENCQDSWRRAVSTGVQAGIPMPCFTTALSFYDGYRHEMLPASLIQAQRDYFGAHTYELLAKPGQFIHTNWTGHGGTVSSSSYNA
Chain of Mitogen-activated protein kinase 7 (Homo sapiens) (Q13164 whole entry, looked up, the tested form may be a part): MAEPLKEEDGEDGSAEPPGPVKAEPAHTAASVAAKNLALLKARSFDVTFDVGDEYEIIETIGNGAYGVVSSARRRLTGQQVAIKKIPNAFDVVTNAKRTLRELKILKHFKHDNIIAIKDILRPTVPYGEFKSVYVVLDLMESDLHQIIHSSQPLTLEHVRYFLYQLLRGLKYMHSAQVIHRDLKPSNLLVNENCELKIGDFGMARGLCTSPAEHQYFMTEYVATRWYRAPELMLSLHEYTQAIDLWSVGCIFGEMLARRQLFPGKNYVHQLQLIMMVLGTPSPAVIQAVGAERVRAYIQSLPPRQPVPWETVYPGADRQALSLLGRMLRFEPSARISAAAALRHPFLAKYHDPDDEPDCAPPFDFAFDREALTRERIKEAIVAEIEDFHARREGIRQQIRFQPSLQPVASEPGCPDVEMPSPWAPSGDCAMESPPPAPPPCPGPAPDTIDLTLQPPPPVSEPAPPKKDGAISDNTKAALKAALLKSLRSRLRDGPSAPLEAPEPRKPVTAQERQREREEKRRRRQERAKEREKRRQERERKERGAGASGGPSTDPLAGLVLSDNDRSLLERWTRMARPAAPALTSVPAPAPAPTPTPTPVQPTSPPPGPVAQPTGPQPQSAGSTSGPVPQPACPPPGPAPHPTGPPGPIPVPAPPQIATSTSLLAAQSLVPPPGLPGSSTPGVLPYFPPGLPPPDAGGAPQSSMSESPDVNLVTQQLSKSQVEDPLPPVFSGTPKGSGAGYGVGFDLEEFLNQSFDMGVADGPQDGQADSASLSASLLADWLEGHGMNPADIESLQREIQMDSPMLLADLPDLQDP
Chain of NAD(+) hydrolase SARM1 (Homo sapiens) (Q6SZW1 whole entry, looked up, the tested form may be a part): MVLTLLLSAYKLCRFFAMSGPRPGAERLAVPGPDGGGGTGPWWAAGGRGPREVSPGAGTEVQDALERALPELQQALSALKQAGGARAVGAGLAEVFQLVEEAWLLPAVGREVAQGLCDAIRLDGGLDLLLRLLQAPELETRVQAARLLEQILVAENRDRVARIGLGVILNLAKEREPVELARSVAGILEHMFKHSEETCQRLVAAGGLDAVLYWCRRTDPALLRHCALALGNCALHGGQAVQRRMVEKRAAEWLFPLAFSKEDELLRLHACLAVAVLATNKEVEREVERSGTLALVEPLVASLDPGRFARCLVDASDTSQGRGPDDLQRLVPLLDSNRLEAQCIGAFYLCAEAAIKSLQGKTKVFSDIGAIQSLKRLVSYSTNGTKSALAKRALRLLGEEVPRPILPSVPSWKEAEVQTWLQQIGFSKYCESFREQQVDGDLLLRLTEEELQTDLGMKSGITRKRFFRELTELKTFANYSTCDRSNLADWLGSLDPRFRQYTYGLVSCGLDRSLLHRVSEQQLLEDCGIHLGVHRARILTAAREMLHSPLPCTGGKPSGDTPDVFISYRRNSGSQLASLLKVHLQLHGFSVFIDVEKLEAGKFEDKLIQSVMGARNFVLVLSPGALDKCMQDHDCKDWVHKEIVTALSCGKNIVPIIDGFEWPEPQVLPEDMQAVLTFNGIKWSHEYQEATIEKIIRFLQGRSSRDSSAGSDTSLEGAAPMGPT
Chain of ATP-dependent translocase ABCB1 (Homo sapiens) (P08183 whole entry, looked up): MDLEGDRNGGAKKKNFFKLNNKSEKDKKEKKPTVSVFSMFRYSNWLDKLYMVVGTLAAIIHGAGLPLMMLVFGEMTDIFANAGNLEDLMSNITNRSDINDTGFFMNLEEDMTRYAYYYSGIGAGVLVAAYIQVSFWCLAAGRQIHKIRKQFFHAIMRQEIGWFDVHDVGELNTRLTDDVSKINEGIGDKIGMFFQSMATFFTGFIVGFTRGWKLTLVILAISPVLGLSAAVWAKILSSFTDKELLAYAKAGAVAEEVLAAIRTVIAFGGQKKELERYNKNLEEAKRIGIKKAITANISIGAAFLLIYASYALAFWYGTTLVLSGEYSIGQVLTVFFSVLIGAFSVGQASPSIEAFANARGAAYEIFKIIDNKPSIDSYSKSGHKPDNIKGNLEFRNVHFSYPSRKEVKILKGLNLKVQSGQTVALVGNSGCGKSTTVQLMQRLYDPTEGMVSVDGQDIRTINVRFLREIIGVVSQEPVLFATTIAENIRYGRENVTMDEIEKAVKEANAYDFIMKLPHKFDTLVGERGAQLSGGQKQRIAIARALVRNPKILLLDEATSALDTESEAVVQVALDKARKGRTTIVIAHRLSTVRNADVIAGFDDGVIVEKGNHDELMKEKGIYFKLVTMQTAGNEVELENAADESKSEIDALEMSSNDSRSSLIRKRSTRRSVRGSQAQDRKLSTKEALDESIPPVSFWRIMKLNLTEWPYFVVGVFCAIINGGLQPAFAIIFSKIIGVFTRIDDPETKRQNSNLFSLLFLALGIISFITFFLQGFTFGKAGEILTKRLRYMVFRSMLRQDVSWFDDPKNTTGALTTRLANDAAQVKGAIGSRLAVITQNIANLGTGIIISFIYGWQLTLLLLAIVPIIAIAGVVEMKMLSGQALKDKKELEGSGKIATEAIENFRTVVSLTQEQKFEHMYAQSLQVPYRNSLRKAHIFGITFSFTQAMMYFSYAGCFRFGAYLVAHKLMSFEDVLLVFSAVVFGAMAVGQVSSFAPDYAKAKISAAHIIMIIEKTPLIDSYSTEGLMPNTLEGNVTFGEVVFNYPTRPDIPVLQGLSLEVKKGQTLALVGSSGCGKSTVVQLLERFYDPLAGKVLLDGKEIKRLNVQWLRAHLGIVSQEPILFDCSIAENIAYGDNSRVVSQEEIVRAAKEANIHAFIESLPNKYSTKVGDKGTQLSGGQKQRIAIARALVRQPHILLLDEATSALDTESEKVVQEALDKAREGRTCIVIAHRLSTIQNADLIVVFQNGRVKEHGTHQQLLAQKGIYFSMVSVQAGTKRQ

Consider `ClC1C(Cl)C(Cl)C(Cl)C(Cl)C1Cl` (stereo unspecified), for which the inhibition is 25.7% in test [1] and 7.58% (inactive) in [9]. The score in test [2] was found to be 0.3. In [3], the rescue above control was -3.21. Besides, the cytochrome c release ratio in test [4] is 1.15. The compound further displayed an inhibition of aggregation in [5] of 69.4%. Also, the glutamate uptake change in test [6] came out at 1.02%. This compound showed an aggregation suppression score in [7] of -0.101. For the same compound, the parasite load remaining in test [8] was 60.1% (inactive). Besides, in test [8], the viability came out at 93.4%. The red/green cell ratio (normalised) in test [10] was 1.19 (inactive). The normalised cell number came out at 1.23 in [10] (setting [20]) and 1.47 in [10] (setting [21]). Further, the activity remaining in [11] is 113% (inactive). For the same compound, the fold change in test [12] (stronger effect = lower value) was 0.871 (inactive); in [12] (setting [22]) it was 1.71. Further, the cell count worked out at 10400 in test [12] (setting [23]) and 11900 in [12] (setting [24]). Also, the remaining NAD in test [13] is 10 nM (inactive). In [14], the luciferase signal was 192 AU (inactive).
For `CN1C2CCC1CC(OC(c1ccccc1)c1ccccc1N)C2` (stereo unspecified), in test [9], the inhibition is 2.13% (inactive). Moreover, the red/green cell ratio (normalised) in test [10] was 0.76 (inactive). For the same compound, the normalised cell number in [10] (setting [20]) was 1.34; in test [10] (setting [21]) it was 1.01. In test [11], the activity remaining was 118% (inactive). Moreover, in test [15], the remaining activity was 119% (inactive). Also, the results for the fold change in test [12] (stronger effect = lower value) and in test [12] (setting [22]) were 1 (inactive) and 2.1, respectively. Moreover, the values for the cell count in [12] (setting [23]) and in test [12] (setting [24]) were 9770 and 9760, respectively. For the same compound, the z-score in test [16] is -0.4 (inactive).
With `COc1ccc2c(c1O)-c1c(OC)c(OC)cc3c1[C@H](C2)N(C)CC3`, in test [17], the fluorescence slope change was 13.7% (inactive). Besides, the survival in [18] is 5.58 (inactive). Also, the parasite load remaining in test [8] is 125% (inactive) and 105% (inactive) and 60.3% (inactive). Moreover, the viability in test [8] was 106% and 65% and 79.8%. Also, the inhibition in [9] is 3.42% (inactive). Also, the red/green cell ratio (normalised) in [10] was 1.1 (inactive). Besides, the normalised cell number in test [10] (setting [20]) was 0.99; in test [10] (setting [21]) it was 1.09. Moreover, the activity remaining in test [11] was 116% (inactive). The fold change is 0.862 (inactive) in test [12] (stronger effect = lower value) and 1.06 in test [12] (setting [22]). Further, the values for the cell count in [12] (setting [23]) and in test [12] (setting [24]) were 9380 and 10900, respectively. Also, in [14], the luciferase signal was 72 AU (inactive).
With `CNC(C)C(O)c1ccccc1` (stereo unspecified), the inhibition in test [1] was 28.1% and 10.2%; in test [9], -20.1% (inactive). Also, the score in test [2] is 0.95 and 1.05. Also, the rescue above control in test [3] is -2.36 and -10.7. In test [4], the cytochrome c release ratio was 1.45 and 0.98. Further, the inhibition of aggregation in test [5] is 84.6% and 51.5%. Moreover, in [6], the glutamate uptake change is -17.5% and 6.9%. In [19], this compound gave an inclusion score of 2. Besides, the aggregation suppression score in test [7] was 1.13 and 1.02. Besides, the parasite load remaining in [8] is 90.9% (inactive) and 53.2% (inactive). Further, the viability in [8] is 77.9% and 114%. Besides, the red/green cell ratio (normalised) in [10] was 0.97 (inactive). The normalised cell number in test [10] (setting [20]) came out at 1.05; in test [10] (setting [21]), 1.03. Moreover, the activity remaining in test [11] is 81.5% (inactive). Further, the figures for the fold change in test [12] (stronger effect = lower value) and in test [12] (setting [22]) were 0.894 (inactive) and 2.97, respectively. Also, the cell count in test [12] (setting [23]) turned out to be 10800; in test [12] (setting [24]) it was 12100. In addition, the remaining NAD in [13] was 10 nM (inactive). In test [14], the luciferase signal is 24 AU (inactive).
